Experimental data: paper PMC13423814

Assays:
Peroxiredoxin-1 = Peroxiredoxin-1 (UniProt Q06830)
[1] = molecular target: DNA replication licensing factor MCM2 (UniProt P49736)
Histone H4 = Histone H4 (UniProt P62805)
[2] = molecular target: Serine/arginine-rich splicing factor 1 (UniProt Q07955)
Chain of Serine/arginine-rich splicing factor 1 (Q07955 whole entry): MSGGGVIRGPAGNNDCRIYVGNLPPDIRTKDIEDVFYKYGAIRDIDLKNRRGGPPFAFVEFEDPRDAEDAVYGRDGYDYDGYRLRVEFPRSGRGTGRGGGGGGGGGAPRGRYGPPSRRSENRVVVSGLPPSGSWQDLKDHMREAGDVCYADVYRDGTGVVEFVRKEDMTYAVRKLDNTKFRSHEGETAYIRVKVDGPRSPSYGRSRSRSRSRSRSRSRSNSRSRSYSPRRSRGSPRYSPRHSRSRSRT

Chain of DNA replication licensing factor MCM2 (P49736 whole entry): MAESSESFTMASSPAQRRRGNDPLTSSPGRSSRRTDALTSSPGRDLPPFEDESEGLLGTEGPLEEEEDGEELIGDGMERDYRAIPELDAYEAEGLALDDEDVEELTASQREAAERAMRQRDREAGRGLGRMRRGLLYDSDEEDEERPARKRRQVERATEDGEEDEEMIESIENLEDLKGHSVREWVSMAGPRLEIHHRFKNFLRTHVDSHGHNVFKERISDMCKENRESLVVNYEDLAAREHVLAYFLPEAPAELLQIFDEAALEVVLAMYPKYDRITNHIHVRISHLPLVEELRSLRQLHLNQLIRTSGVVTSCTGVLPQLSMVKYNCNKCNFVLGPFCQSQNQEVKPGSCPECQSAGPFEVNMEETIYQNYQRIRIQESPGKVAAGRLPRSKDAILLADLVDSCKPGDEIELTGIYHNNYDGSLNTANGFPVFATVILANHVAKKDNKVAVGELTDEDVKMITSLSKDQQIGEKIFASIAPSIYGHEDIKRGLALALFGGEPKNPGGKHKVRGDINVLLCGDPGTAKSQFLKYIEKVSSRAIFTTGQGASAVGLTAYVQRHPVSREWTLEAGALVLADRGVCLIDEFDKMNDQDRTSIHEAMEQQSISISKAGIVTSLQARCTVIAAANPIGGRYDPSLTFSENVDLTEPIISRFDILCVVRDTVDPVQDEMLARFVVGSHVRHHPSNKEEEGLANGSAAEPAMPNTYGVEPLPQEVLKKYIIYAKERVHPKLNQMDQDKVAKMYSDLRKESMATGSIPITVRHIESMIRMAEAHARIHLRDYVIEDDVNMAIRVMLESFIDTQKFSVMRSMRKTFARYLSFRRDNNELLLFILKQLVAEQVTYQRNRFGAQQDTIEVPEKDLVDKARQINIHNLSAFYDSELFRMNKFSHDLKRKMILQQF
Chain of Peroxiredoxin-1 (Q06830 whole entry): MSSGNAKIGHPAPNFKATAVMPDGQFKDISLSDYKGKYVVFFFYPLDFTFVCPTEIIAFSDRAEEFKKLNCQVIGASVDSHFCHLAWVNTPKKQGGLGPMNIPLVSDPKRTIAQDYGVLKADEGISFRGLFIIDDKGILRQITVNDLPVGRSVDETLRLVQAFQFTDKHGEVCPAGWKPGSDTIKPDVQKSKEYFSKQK

## Putative keratin-87 protein, A6NCN2
Peroxiredoxin-1
  listed as a hit: yes

## DNA replication licensing factor MCM3, P25205
[1]
  listed as a hit: yes

## Prelamin-A/C, P02545
Histone H4
  listed as a hit: yes

## RNA-binding motif protein, X chromosome, P38159
[2]
  listed as a hit: yes
